Source: PubChem BioAssay (National Center for Advancing Translational Sciences (NCATS))
Only some compounds are listed: those with a hit (about 0.41% of all), similar ones and a draw of the others.
N370S GC – N370S glucocerebrosidase modulation, Gaucher chaperone candidate; AID 2101; Potency, µM (highest dose often 59.4 µM), actives largely listed as inhibitors; 330,000 tested, 0.092% active; P04062; N370S GC spleen homogenate, 4MU-glucoside fluorescence
GLA inh pH 4.5 – inhibitors of human alpha-galactosidase A at pH 4.5. activity change, negative = inhibition, % at 105 µM. 230,000 tested, under 10 active. purified enzyme, 4-MU-alpha-Gal fluorescence, pH 4.5. AID 1467
GAA glycogen – alters human alpha-glucosidase cleavage of glycogen. P10253. recombinant GAA, glycogen substrate, Amplex Red glucose oxidase fluorescence. Potency, µM (highest dose often 76.4 µM), hits mostly inhibitors. 300,000 tested, 0.38% active. AID 2100;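 note: the screen sought inhibitors and activators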
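Recombinant human enzyme (4 nM); glycogen substrate; 37 C, 40 min, pH 5.0. Readout: coupled glucose oxidase/Amplex Red fluorescence.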
aGal spleen mod – inhibits or activates alpha-galactosidase in human spleen homogenate. 240,000 tested, 0.008% active. P06280. Potency, µM (highest dose often 80 µM), usual class: inhibitors. AID 2107. human spleen homogenate, 4MU-alpha-Gal fluorescence, 40 min
Target sequence (P06280 32-429 limits assumed): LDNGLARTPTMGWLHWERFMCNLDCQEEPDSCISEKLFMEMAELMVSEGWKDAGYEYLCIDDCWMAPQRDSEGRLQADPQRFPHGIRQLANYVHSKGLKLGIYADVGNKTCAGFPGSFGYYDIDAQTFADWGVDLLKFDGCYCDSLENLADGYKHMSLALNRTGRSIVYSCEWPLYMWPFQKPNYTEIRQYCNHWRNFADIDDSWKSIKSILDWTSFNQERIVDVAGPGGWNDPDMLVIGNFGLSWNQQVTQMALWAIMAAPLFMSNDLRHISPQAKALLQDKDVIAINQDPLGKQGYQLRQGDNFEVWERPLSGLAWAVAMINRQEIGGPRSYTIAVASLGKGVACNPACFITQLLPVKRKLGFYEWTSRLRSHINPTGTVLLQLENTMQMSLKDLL
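Human spleen homogenate (1 ug) was the enzyme source, with 4-methylumbelliferyl-alpha-D-galactopyranoside (1 mM final) in pH 5.0 citrate buffer with 0.01% Tween-20. Compounds were titrated; after 40 min at 37C, NaOH/glycine stop, 4-MU fluorescence read; AC50 from Hill fits.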
aGlu spleen mod – inhibits or activates alpha-glucosidase in human spleen homogenate. P10253. Potency, µM (titrated, usually from 79.9 µM), hits mostly inhibitors. AID 2112. human spleen homogenate, 4-MU-alpha-glucoside fluorescence. 240,000 tested, 0.006% active
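Compounds were titrated against alpha-glucosidase in spleen homogenate at pH 5.0, with 1 mM 4-methylumbelliferyl substrate for 40 min at 37 C. Reactions were quenched with pH 10 NaOH/glycine and fluorescence measured.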
GAA inh – inhibitors of human lysosomal alpha-glucosidase. P10253. purified human GAA, 4-MU-alpha-glucoside fluorescence. Potency, µM (series often up to 76.9 µM), usual class: inhibitors. 200,000 tested, 0.005% active
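AC50 values come from Hill fits of compound titrations (up to 77 uM) against 4 nM human enzyme. Substrate 4-methylumbelliferyl-alpha-D-pyranoside at 400 uM, pH 5.0 citrate buffer, 20 min room temperature; fluorescence Ex 365/Em 440 after alkaline stop.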
Large screens that a line does not name were inactive. Calls come from the whole dose curve; as a rule, active = well fitted curve in the direction sought with a large enough effect; inconclusive = small, poorly fitted or top-dose-only effect, or another doubt; inactive = no such curve, though single readings can be large; an effect the other way counts as inactive or inconclusive.

NCCNCCN	none (no result: GLA inh pH 4.5, GAA glycogen, GAA inh)
NC(=S)N=Nc1ccc(NN=C(N)N)cc1	GAA glycogen 40µM (no result: GLA inh pH 4.5, aGal spleen mod, aGlu spleen mod, GAA inh)
CCN(CC)c1ccc(NC(=S)NC(=O)c2cccs2)cc1	N370S GC inconclusive, GAA glycogen 14µM
CC(=O)NC(=S)Nc1ccc(NC(=S)NC(=O)c2cccs2)cc1	none (no result: GLA inh pH 4.5, aGal spleen mod, aGlu spleen mod, GAA inh)
Fc1ccc(Nc2c(-c3c[nH]c4ccccc34)nc3ccccn23)cc1	GAA glycogen 14µM (no result: N370S GC, GLA inh pH 4.5, aGal spleen mod, aGlu spleen mod, GAA inh)
Oc1ccc(Br)cc1-c1nc2cnccn2c1NC1CCCC1	GAA glycogen 16µM
N#Cc1ccc(-c2csc(NNC(=O)c3ccccc3)n2)cc1	GAA glycogen 28µM
CC(C)C(=O)c1ccc(O)c(O)c1	GAA glycogen 7.08µM (no result: GAA inh)
Cc1cccc(NNC(=O)C(=O)NNc2cccc(C)c2)c1	GAA glycogen inconclusive (no result: GAA inh)
CCS(=O)(=O)N1CCCc2cc(C(=O)Nc3cccc(C(C)=O)c3)ccc21	GAA glycogen 35µM (no result: N370S GC, GLA inh pH 4.5, aGal spleen mod, aGlu spleen mod, GAA inh)
C/C(O)=C\c1nc2ccccc2oc1=O	GAA glycogen 10µM
Cc1ccc(-c2cnc(NCc3c(F)cccc3Cl)n2C)cc1	GAA glycogen 22µM (no result: N370S GC, GLA inh pH 4.5, aGal spleen mod, aGlu spleen mod, GAA inh)
COc1cc(OC)cc(C2=Nn3c(nnc3-c3ccccc3O)SC2)c1	none (no result: GLA inh pH 4.5, GAA glycogen, GAA inh)
COC(=O)c1ccc(O)c(Sc2cc(C(=O)OC)ccc2O)c1	none
Cc1ccc(CNc2ccc3c(c2)OCO3)cc1	none
Nc1nc(Cl)nc2c1ncn2C1OC(CO)C(O)C1F (stereo not drawn)	none (no result: GLA inh pH 4.5, GAA glycogen, GAA inh)
CN1CCN(NC(=O)c2cn(-c3ccccc3)nc2-c2cccc(Br)c2)CC1	N370S GC 10µM
O=C1N[C@@H]2[C@H](CCCCC(=O)Oc3ccc([N+](=O)[O-])cc3)SC[C@H]2N1	none (no result: GLA inh pH 4.5, GAA glycogen, GAA inh)
Cc1noc(C)c1-c1ccc2ncnc(NC3CCCc4ccccc43)c2c1 (stereo not drawn)	none (no result: GLA inh pH 4.5, GAA glycogen, GAA inh)
CCOC(=O)C1=C(c2ccccc2)NC(=O)NC1c1cc(Cl)c(O)c(OC)c1 (stereo not drawn)	none
CC1CCC/C(=C\Nc2ccc(O)cc2)C1=O (stereo not drawn)	GAA glycogen 14µM
COc1ccc(-n2nnnc2C2CCN(S(=O)(=O)c3ccc(NC(C)=O)cc3)CC2)cc1	none (no result: N370S GC, GLA inh pH 4.5, aGal spleen mod, aGlu spleen mod, GAA inh)
N#C/C(=N/Nc1ccc(OC(F)(F)F)cc1)C(N)=S	GAA glycogen inconclusive
O=c1c(-c2cc(F)cc(F)c2)nc2cnc(N3CCNCC3)nc2n1Cc1ccc(F)cc1	none (no result: GLA inh pH 4.5, GAA glycogen, GAA inh)
CCOc1ccc(N(CC(=O)NCc2ccc(OC)cc2)S(=O)(=O)c2c(C)[nH]c(=O)[nH]c2=O)cc1	N370S GC 11µM (no result: GLA inh pH 4.5, aGal spleen mod, aGlu spleen mod, GAA inh)
O=C1OC(N2C(=O)CC[C@H]2C(=O)Nc2ccc3c(c2)OCO3)c2ccccc21 (stereo partly drawn)	GAA glycogen 31.6µM (no result: GLA inh pH 4.5, aGal spleen mod, aGlu spleen mod, GAA inh)
COc1ccc(N=C2C(=O)Nc3ccccc32)cc1	GAA glycogen inconclusive
Oc1cccc(NC(=S)N=Nc2c(O)[nH]c3ccc(Br)cc23)c1	N370S GC 7.9µM (no result: GAA inh)
O=C1OC(N2C(=O)CC[C@H]2C(=O)Nc2ccc(F)c(F)c2)c2ccccc21 (stereo partly drawn)	none (no result: GLA inh pH 4.5, aGal spleen mod, aGlu spleen mod, GAA inh)
COc1ccc(C(=O)c2cn[nH]c2-c2ccc(C)cc2O)cc1	none (no result: GLA inh pH 4.5, aGal spleen mod, aGlu spleen mod, GAA inh)
CCN(CC)c1ccc(NC(=S)NC(=O)c2ccco2)cc1	GAA glycogen 11µM
CCOC(=O)c1c(Nc2ccc(OCC)cc2)nnc(-c2ccccc2)c1-c1ccccc1	none (no result: N370S GC, GLA inh pH 4.5, aGal spleen mod, aGlu spleen mod, GAA inh)
Oc1ccc(Nc2ccnc3cc(Cl)ccc23)cc1	N370S GC inconclusive, GAA glycogen 13µM (no result: GAA inh)
COC(=O)N1C2CC(=O)O[C@@H]3c4cc5c(cc4[C@]1(C)[C@@]3(Br)c1ccccc12)OCO5	none (no result: GAA glycogen, GAA inh)
CSCC[C@H](NC(=O)[C@H](CC(C)C)N1CCC(NC(=O)[C@@H](NC(=O)[C@H](Cc2ccccc2)NC(=O)[C@H](CO)NC(=O)[C@H](CC(=O)O)NC(=O)[C@@H](N)CCCCN)C(C)C)C1=O)C(N)=O (stereo partly drawn)	none (no result: GLA inh pH 4.5, GAA glycogen, GAA inh)
O=C(Nc1ccc(F)cc1)c1c(Cl)nc2ccccn12	none
